SMILES strings stand for the structures. This is one part of the list. A number with no mark means an inactive call. Calls of active or inactive are those of the source. Cut-off read from the data, not from the text of the source: active = max delta Tm above about 0.48 degrees C; inactive = the rest.

In this test the target is Kelch-like ECH-associated protein 1 (Homo sapiens) (UniProt Q14145). Description: Keap1 Kelch domain binders by thermal stabilisation, dose response, biophysical, thermal shift, RT-PCR instrument, cherry-pick (AID 651823). Particulars: active compounds read high; at 50 µM unless noted.
Sequence of Kelch-like ECH-associated protein 1 (Homo sapiens) (Q14145 whole entry, looked up, the tested form may be a part): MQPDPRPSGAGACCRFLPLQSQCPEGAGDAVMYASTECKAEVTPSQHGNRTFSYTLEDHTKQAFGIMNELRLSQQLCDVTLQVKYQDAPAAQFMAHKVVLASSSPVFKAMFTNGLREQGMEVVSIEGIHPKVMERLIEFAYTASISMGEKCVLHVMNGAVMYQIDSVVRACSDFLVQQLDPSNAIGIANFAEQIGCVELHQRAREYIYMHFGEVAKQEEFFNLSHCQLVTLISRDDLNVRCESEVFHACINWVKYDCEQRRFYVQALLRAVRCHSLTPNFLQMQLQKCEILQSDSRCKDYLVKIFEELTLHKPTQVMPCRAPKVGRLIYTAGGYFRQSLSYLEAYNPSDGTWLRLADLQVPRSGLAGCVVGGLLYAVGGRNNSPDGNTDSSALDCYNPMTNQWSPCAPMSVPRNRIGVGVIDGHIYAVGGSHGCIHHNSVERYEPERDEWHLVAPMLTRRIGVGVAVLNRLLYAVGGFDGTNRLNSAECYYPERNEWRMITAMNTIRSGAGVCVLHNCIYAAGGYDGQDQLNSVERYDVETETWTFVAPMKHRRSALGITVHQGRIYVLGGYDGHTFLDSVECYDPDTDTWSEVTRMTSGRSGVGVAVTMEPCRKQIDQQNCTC
For the molecule `Nc1ccc2nc3c(=O)[nH]c(=S)[nH]c3nc2c1`, the max delta Tm is 0.14 °C.
The figure for `COc1cc(OC)c(S(=O)(=O)Nc2ccccc2C(=O)O)cc1S(=O)(=O)Nc1ccccc1C(=O)O` is 0.77 °C (active); for `COC(=O)C[n+]1cccc2ccccc21` it is -0.13 °C.
The figure for `CC1(C)CC(=O)C(N=Nc2c(F)cccc2F)=C(O)C1` is -0.12 °C [at 6 µM]; for `COc1ccc(Nc2nc(-c3cccnc3)nc3ccccc23)cn1` it is -0.21 °C [at 1.6 µM]; for `O=C(Nc1ccccn1)C1CCN(S(=O)(=O)c2ccc3c(c2)OCCO3)CC1` it is -0.17 °C [at 0.38 µM].
As for `CN1C(=O)c2cccc3c(N)ccc(c23)C1=O`, the max delta Tm is 0 °C [at 26 µM].
Turning to `CCCC(=O)Nc1ccc(C(=O)NCCCn2ccnc2)cc1`, the max delta Tm was -0.11 °C.
With `O=C1CC(Cc2ccc(Cl)cc2)C(=O)N1c1cc(Cl)ccn1` (stereo not drawn) the figure was -0.06 °C [at 0.38 µM]; with `CN(CCOc1ccc(CC2SC(=O)NC2=O)cc1)c1ccccn1` (stereo not drawn), -0.09 °C [at 0.8 µM].
The figure for `O=C(CCc1ccccc1)NNc1ccc(F)cc1` is -0.17 °C [at 0.8 µM]; for `CCN1/C(=C\c2ccc3ccccc3[n+]2CC)Sc2cc(C)ccc21` it is -0.01 °C [at 26 µM]; for `CCCC1OC23CCCCC2C(C#N)(C#N)C1(C#N)C(=N)O3` (stereo not drawn) it is -0.1 °C [at 0.38 µM].
The figure for `O=C(NCCOCc1ccc(Cl)cc1)c1ncn[nH]1` is -0.19 °C; for `Cc1cccc(NS(=O)(=O)c2ccc(C)c(C(=O)NCC(c3ccccc3)N(C)C)c2)c1` (stereo not drawn) it is -0.11 °C [at 0.8 µM]; for `COc1ccc(C2c3ccc(O)cc3Oc3ncn(CCCO)c(=N)c32)cc1OC` (stereo not drawn) it is -0.15 °C [at 6 µM].
With `O=C(O)CC(Cn1cnnn1)c1ccccc1` (stereo not drawn), the max delta Tm was -0.14 °C [at 3 µM].
For `CCCN(CCC)C(=O)C1c2ccccc2Oc2ccccc21`, the max delta Tm was -0.08 °C [at 0.38 µM].
